Potency and outcome data for twelve compounds are collected here from PubChem BioAssay (Tox21).

Assay [1] can be described thus: qHTS assay to identify small molecule agonists of the RXR signaling pathway - cell viability counter screen (AID 1159529). Further: series mostly up to about 77 µM; nearly all actives have a fitted effect of over 50% in size. In outline:
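Compounds dissolved in DMSO were pinned onto HEK 293T cells carrying a beta-lactamase reporter under RXR-alpha control and incubated 16 hr. Cytotoxicity was then quantified by CellTiter-Glo luminescence.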
Background: Quantitative high-throughput screening tests each substance at several concentrations.

A short description of assay [2]: qHTS assay to identify small molecule antagonists of the retinoid acid receptor (RAR) signaling pathway - cell viability counter screen (AID 1159551). Further: nearly all actives have a fitted effect of over 35% in size. In outline:
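Cytotoxicity counter screen in C3RL4 cells: 6 h compound exposure with 1 uM retinol (final), viability from cellular ATP by luminescence.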

Assay [3] can be described thus: qHTS assay to identify small molecule antagonists of the retinoic acid receptor (RAR) signaling pathway (AID 1159552; further: nearly all actives have a fitted effect of over 50% in size). In outline:
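Test chemicals and DMSO controls were pin-transferred onto C3RL4 cells a day after seeding; retinol (1 uM final) followed at once. Luminescent reporter output was quantified after 6 hr of co-incubation and 30 min with detection reagent.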

Assay [4] in a line: qHTS assay to identify small molecule agonists of the retinoic acid receptor (RAR) signaling pathway (AID 1159553). A digest of the protocol:
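Agonist activity was scored in C3RL4 cells bearing a retinoic acid response element luciferase construct. Cells were treated with compounds for 6 hr at 37 C, and luciferase signal was measured as luminescence.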

Assay [5] in a line: qHTS assay to identify small molecule antagonists of the estrogen related receptor (ERR) signaling pathway - cell viability counter screen (AID 1224818). Further: series mostly up to about 46 µM. A digest of the protocol:
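Cells carrying the ERR pathway reporter were seeded and incubated for 6 hours before compound addition. After a 17.5-hour exposure at 37 C, live-cell protease activity was measured by CellTiter-Fluor fluorescence following 30 minutes of incubation.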

Assay [6] is described as follows: qHTS assay to identify small molecule agonists of the estrogen related receptor (ERR) signaling pathway (AID 1224820). A digest of the protocol: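 ERR reporter cells (NTP line) plated 2,000/well, incubated 6 h at 37 C/5% CO2, then pinned with compounds in DMSO and held 18 h at 37 C. One-Glo added; luminescence read after 30 min at room temperature.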
Assay [7] has as its system estrogen-related receptor alpha (ERRalpha) with PGC-1alpha coactivator, human. Briefly: qHTS assay to identify small molecule antagonists of the estrogen related receptor signaling pathway with the pleiotropic PPARgamma coactivator (PGC) (AID 1224821; calls by dose curve;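 further: series mostly up to about 46 µM; lower luminescence signal means antagonism of PGC/ERR signalling; nearly all actives have a fitted effect of over 50% in size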). A digest of the protocol:
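Cells engineered for PGC/ERR signalling (line from NTP) were plated 6 h at 37 C/5% CO2, then exposed to DMSO-dissolved compound for 18 h at 37 C. Luciferase activity was read by One-Glo luminescence after 30 min at room temperature.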

Assay [8] is described as follows: qHTS assay to identify small molecule agonists of the estrogen related receptor signaling pathway with the pleiotropic PPARgamma coactivator (PGC) (AID 1224823). A digest of the protocol:
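PGC/ERR reporter cells were seeded, rested 6 h at 37 C/5% CO2, then exposed to compounds in DMSO by pin transfer for 18 h at 37 C. Luciferase activity was read as luminescence after One-Glo reagent and 30 min at room temperature.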

Assay [9] can be described thus: qHTS assay to identify small molecule antagonists of the estrogen related receptor (ERR) signaling pathway from Tox21 library - cell viability counter screen (AID 1224834). Further: nearly all actives have a fitted effect of over 30% in size. Further: potency means the concentration at half of the fitted maximal effect. In outline: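 Cytotoxicity of test substances is gauged in the same ERR cells used for the antagonist screen, after 17.5 h of compound treatment at 37 C, by CellTiter-Fluor fluorescence measured after 30 min.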

The target in assay [10] is Luciferin 4-monooxygenase (Photinus pyralis) (UniProt P08659). Briefly: qHTS assay to identify small molecule inhibitors of firefly luciferase (AID 1224835). Further: series mostly up to about 120 µM; nearly all actives have a fitted effect of over 25% in size. A digest of the protocol:
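Inhibition of purified Photinus luciferase is measured by luminescence. Substrate levels (D-luciferin, ATP) sit at their KM values. Each compound is tested in a concentration series.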

Assay [11] concerns the target Nuclear receptor subfamily 1 group I member 3 (Homo sapiens) (UniProt Q14994). Briefly: qHTS assay to identify small molecule antagonists of the constitutive androstane receptor (CAR) signaling pathway (AID 1224838). Further: nearly all actives have a fitted effect of over 40% in size. Further: potency means the concentration at half of the fitted maximal effect. A digest of the protocol: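 Compounds were titrated across 15 concentrations onto HepG2 cells double-stably expressing hCAR and a CYP2B6-2.2kb reporter, together with 50 nM CITCO (final). After 24 h at 37 C, luciferase activity was measured by luminescence.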

Assay [12] has the same target. Briefly: qHTS assay to identify small molecule agonists of the constitutive androstane receptor (CAR) signaling pathway (AID 1224839). Further: series mostly up to about 92 µM; nearly all actives have a fitted effect of over 15% in size. In outline:
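Compounds tested at 15 concentrations on HepG2 cells stably harbouring hCAR and CYP2B6-2.2kb reporter constructs, co-treated with PK11195 (0.75 uM final), 24 h at 37 C; luminescent reporter signal quantified.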

The nature of assay [13]: qHTS assay to identify small molecule antagonists of the estrogen related receptor signaling pathway with the pleiotropic PPARgamma coactivator (PGC) from Tox21 10K library - cell viability counter screen (AID 1224840; active means well fitted cell-killing curve with a large enough effect in the repeat runs, not every such curve was filed as active; further: nearly all actives have a fitted effect of over 40% in size). A digest of the protocol:
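Step one, plate 2,000 PGC/ERR cells per well; step two, incubate 6 h at 37 C/5% CO2; step three, pin-transfer compounds; step four, incubate 17.5 h; step five, add CellTiter-Fluor and read fluorescence after 30 min.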

Assay [14] in a line: qHTS assay to identify small molecule antagonists of the estrogen related receptor signaling pathway with the pleiotropic PPARgamma coactivator (PGC) from Tox21 10K library (AID 1224841; call rule not given here; further: series mostly up to about 92 µM; actives are mostly falling curves and most rising ones were filed inactive; nearly all actives have a fitted effect of over 50% in size). In outline:
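Antagonism in this quantitative HTS is taken from loss of luciferase signal in PGC/ERR cells. Cells (2,000/well) are treated with compounds in DMSO after a 6 h settling period and read by One-Glo luminescence after 18 h.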

A short description of assay [15]: qHTS assay to identify small molecule agonists of the estrogen related receptor signaling pathway with the pleiotropic PPARgamma coactivator (PGC) from Tox21 10K library (AID 1224842). Further: nearly all actives have a fitted effect of over 15% in size. A digest of the protocol: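 Luminescence from One-Glo (30 min, room temperature) measured after PGC/ERR cells had 18 h at 37 C with pinned compound (23 nL in DMSO). Cells had been seeded at 2,000 per well and pre-incubated 6 h.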

Assay [16] is described as follows: qHTS assay to identify small molecule agonists of the constitutive androstane receptor (CAR) signaling pathway - cell viability counter screen (AID 1224836). Further: series mostly up to about 92 µM; nearly all actives have a fitted effect of over 45% in size. A digest of the protocol:
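23 h treatment, 37 C, 5% CO2. Cell line: HepG2 stably expressing hCAR with a CYP2B6-2.2kb construct. Co-treatment: PK11195, 0.75 uM final. Read-out: CellTiter-Fluor fluorescence intensity.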

Assay [17] can be described thus: qHTS assay to identify small molecule antagonists of the constitutive androstane receptor (CAR) signaling pathway - cell viability counter screen (AID 1224837). Further: series mostly up to about 92 µM; nearly all actives have a fitted effect of over 45% in size. A digest of the protocol:
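Multiplexed cytotoxicity read-out for the CAR antagonist screen: double-stable HepG2-CYP2B6-hCAR cells co-treated with 50 nM CITCO (final) and compound over 15 concentrations, incubated 23 hr, then assessed by CellTiter-Fluor fluorescence.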

Assay [18] concerns the target Retinoic acid receptor RXR-alpha (Homo sapiens) (UniProt P19793). As to the kind of experiment: qHTS assay to identify small molecule agonists of the RXR signaling pathway (AID 1159527; calls by dose curve; further: nearly all actives have a fitted effect of over 35% in size). A digest of the protocol:
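Using 9-cis retinoic acid as the reference agonist, chemicals were tested in HEK 293T cells […] for 16 hr; substrate loading lasted 2 hr at room temperature.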

The nature of assay [19]: qHTS assay to identify small molecule antagonists of the estrogen related receptor signaling pathway with the pleiotropic PPARgamma coactivator (PGC) cell viability counter screen (AID 1224822; further: series mostly up to about 46 µM). A digest of the protocol: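 Seed PGC/ERR cells (2,000/well); incubate 6 h at 37 C/5% CO2; pin-transfer compounds in DMSO; incubate 17.5 h at 37 C; add CellTiter-Fluor; after 30 min read fluorescence.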

Records with an inconclusive call do not appear. Unmarked numbers belong to inactive results. The source made the active and inactive calls. Unless noted, the call rests on the fitted dose curve; in most records, active means well fitted curve in the direction sought with a large enough effect in the repeat runs; inconclusive means weak or mixed curves; inactive means no such curve, though single readings can be large; an effect the other way counts as inactive or inconclusive.

Chain of Nuclear receptor subfamily 1 group I member 3 (Homo sapiens) (Q14994 whole entry, looked up): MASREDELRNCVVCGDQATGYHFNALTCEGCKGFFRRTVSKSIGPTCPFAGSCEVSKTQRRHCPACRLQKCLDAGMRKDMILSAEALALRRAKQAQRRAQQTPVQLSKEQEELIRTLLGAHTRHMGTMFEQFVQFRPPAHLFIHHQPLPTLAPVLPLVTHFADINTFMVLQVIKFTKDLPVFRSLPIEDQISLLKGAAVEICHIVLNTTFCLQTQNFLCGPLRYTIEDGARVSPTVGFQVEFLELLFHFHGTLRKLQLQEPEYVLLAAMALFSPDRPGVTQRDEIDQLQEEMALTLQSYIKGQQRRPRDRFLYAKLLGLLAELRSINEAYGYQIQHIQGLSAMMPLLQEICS
Chain of Retinoic acid receptor RXR-alpha (Homo sapiens) (P19793 whole entry, looked up): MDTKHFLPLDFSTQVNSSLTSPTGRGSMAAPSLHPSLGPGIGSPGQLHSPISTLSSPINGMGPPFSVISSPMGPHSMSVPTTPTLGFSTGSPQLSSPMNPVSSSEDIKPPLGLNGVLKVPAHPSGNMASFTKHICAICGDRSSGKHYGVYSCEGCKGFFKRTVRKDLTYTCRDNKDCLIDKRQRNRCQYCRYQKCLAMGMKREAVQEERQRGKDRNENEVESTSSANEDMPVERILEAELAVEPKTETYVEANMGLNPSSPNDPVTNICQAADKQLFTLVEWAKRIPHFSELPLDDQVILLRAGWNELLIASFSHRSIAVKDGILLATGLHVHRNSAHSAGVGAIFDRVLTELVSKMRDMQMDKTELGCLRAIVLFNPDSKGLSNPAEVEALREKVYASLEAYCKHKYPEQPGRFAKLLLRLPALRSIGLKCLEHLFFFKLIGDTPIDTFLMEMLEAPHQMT
Chain of Luciferin 4-monooxygenase (Photinus pyralis) (P08659 whole entry, looked up): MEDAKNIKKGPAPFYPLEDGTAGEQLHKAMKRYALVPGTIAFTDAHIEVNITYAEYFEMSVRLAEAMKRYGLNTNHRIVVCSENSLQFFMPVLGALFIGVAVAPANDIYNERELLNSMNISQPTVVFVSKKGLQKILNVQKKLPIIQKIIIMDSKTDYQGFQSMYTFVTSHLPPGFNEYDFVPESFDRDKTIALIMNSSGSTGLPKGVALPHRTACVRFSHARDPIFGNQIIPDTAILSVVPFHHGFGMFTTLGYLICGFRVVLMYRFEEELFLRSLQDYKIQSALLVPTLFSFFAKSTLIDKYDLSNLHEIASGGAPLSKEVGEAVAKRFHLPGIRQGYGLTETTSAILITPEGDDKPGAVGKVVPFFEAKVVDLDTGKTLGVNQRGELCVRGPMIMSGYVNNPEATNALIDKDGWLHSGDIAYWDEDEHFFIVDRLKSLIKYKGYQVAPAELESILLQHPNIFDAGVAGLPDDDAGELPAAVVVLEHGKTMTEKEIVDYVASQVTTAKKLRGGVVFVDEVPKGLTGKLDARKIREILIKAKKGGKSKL

In the case of `c1cc(CN2CCCCC2)cc(OCCCNc2nc3ccccc3s2)c1`, the Potency result in assay [1], in [3], in [4], in assay [10], in [11] and in assay [12] was “inactive” each time. For the same compound, the Potency result in assay [14] and in [15] was “inactive” throughout. The compound was called inactive in assay [2], in assay [5], in assay [6], in assay [7], in assay [8] and in assay [13]. For the same compound, the Potency in [9] was 29.8 µM (active).

`CC(C)(O)Cc1ccccc1`: the Potency entry in [1], in assay [3], in assay [4], in assay [9], in [10] and in assay [11] was “inactive” each time. The Potency result in assay [12], in [14] and in assay [15] was “inactive” in each case. The call in [2], in assay [16], in assay [17] and in assay [13] was inactive.

With `OC/C=C/c1ccccc1`, the Potency entry in assay [18] and in assay [9] was “inactive” in each case. Also, the compound was called inactive in [16], in [17] and in assay [13].

For the compound `CC(C)(C)N(CCO)CCO`, the Potency entry in assay [1], in assay [3], in assay [4], in assay [9], in assay [10] and in [11] was “inactive” throughout. Further, in assay [12], the Potency result is “inactive”. For the same compound, the compound was classed as inactive in assay [2], in [16], in [17] and in assay [13].

On to `CO`, for which the Potency result in assay [18], in assay [9], in assay [11], in assay [12], in assay [14] and in assay [15] was “inactive” each time. Further, the outcome in assay [2], in assay [17] and in assay [13] was inactive.

Take `COC(=O)CCCC(=O)O`: the Potency result in assay [18], in [10] and in [12] was “inactive” each time. Also, the outcome in [2], in assay [16] and in [13] was inactive.

For `COC(=O)C1=C(C)NC(C)=C(C(=O)OCC(C)=O)C1c1ccccc1[N+](=O)[O-]` (stereo not drawn), the Potency entry in assay [18], in [3], in [4], in assay [10], in assay [12] and in assay [14] was “inactive” throughout. For the same compound, the Potency result in [15] is “inactive”. Besides, the outcome in assay [17] and in [13] was inactive.

Consider `CCCCCCCCCCCCCCC`, for which the Potency entry in assay [1], in [3], in assay [4], in assay [9], in [10] and in assay [11] was “inactive” each time. The Potency result in assay [12], in assay [14] and in assay [15] was “inactive” each time. The outcome in assay [2], in assay [16], in assay [17] and in [13] was inactive.

In the case of `CCOC(=O)Nc1ccc2c(c1)N(C(=O)CCN1CCOCC1)c1ccccc1S2`, the Potency entry in assay [1], in assay [3], in [4], in assay [9], in assay [10] and in [12] was “inactive” in each case. In addition, the outcome in assay [2], in assay [16], in [17] and in assay [13] was inactive. Also, in [11], the Potency was 1.19 µM (active).

For the compound `CN(C)C(=O)C(CCN1CCC(O)(c2ccc(Cl)cc2)CC1)(c1ccccc1)c1ccccc1`, the Potency entry in [1], in [3], in assay [4], in assay [10], in assay [14] and in [15] was “inactive” each time. For the same compound, the compound was classed as inactive in [2], in [5], in [6], in assay [19] and in assay [8]. For the same compound, the Potency in assay [9] is 26.6 µM (active).

In the case of `N#CCc1ccccc1[N+](=O)[O-]`, the Potency entry in [18], in assay [3], in assay [4], in assay [9], in assay [10] and in [11] was “inactive” each time. The Potency entry in assay [12] is “inactive”. For the same compound, the call in assay [16], in assay [17] and in [13] was inactive.

Turning to `CC(C)c1cccc(O)c1`, the Potency entry in assay [18], in assay [9], in [11], in assay [12], in assay [14] and in assay [15] was “inactive” in each case. In addition, the compound was classed as inactive in assay [16], in assay [17] and in [13].
